Screening results: PubChem BioAssay, National Center for Advancing Translational Sciences (NCATS)
Cruzain inh noDet: cruzain (T. cruzi) inhibition without detergent; purified cruzain, Z-FR-AMC fluorescence, no detergent; Potency, µM, for the others: max response, negative = inhibition, most hits filed as inhibitors; actives 2.3% (n = 200,000); AID 1476;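 note: plate controls were enzyme without inhibitor for no effect and buffer without enzyme for full effect; nearly all actives have a fitted effect of over 40% in size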
Target sequence (P25779 123-467 limits assumed): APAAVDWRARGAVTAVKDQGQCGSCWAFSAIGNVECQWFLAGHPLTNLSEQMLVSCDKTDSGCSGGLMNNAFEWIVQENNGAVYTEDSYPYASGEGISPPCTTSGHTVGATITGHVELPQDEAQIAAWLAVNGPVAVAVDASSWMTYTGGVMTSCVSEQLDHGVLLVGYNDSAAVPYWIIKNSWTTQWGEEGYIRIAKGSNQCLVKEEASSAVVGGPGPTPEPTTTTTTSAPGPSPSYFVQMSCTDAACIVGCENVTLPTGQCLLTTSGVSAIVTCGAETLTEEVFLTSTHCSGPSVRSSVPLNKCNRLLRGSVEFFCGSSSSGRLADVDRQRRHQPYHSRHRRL
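Purified cruzain at 1.5 nM, pre-incubated 15 min with compound at room temperature in 100 mM sodium acetate pH 5.5, 5 mM DTT, 0.00005% Triton X-100. Reaction started with 2 uM Z-FR-AMC; AMC fluorescence increase over 60 s gives rate.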
Cruzain inh Det: cruzain (T. cruzi) inhibition with detergent; P25779; purified cruzain, Z-FR-AMC fluorescence, 0.01% Triton; Potency, µM, for inactives: max response, negative = inhibition, hits mostly inhibitors; actives 0.43% (n = 200,000);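 note: plate controls were neutral wells for no effect and buffer without enzyme for full effect; nearly all actives have a fitted effect of over 40% in size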
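Enzyme 1.5 nM, Z-FR-AMC 2 uM, NaOAc 100 mM pH 5.5, DTT 5 mM, Triton X-100 0.01%; 15 min RT compound preincubation; kinetic ex360/em450, 60 s delta.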
* marks the source's active call; other numbers are inactive results; ? = inconclusive; ! = a repeat was not active. Most compounds without a hit are left out; they make up all but 2.5% or so of the library. Calls come from the whole dose curve; as a rule, active = well fitted curve in the direction sought with a large enough effect; inconclusive = small, poorly fitted or top-dose-only effect, or another doubt; inactive = no such curve, though single readings can be large; an effect the other way counts as inactive or inconclusive. Potency is the fitted concentration of half-maximal effect.

SMILES | Cruzain inh noDet | Cruzain inh Det
CCCC(=O)Nc1nnc(SCc2cc(=O)c3cc(C)ccc3[nH]2)s1 | 3% | 4%
O=C(CC1S/C(=N/N=C/c2cccs2)NC1=O)Nc1ccc(Cl)c(Cl)c1 (stereo unspecified) | 20µM* | -5%
CCc1nnc(NC(=O)Nc2ccc(OC)cc2)s1 | 9% | 2%
Cc1ccc(CCNC(=O)CSCc2nc(-c3ccc(C)cc3)oc2C)cc1 | 24% | -4%
C=C(C)Cn1c(SCC#N)nc2ccccc2c1=O | -11% | 1%
CCn1c(-c2cc(-c3cccc(OC)c3)nc3ccccc23)n[nH]c1=S | 5% | -13%
COC(=O)c1c(NC(=O)C2c3ccccc3Oc3ccccc32)sc2c1CCC(C)C2 (stereo unspecified) | -23% | -3%
Cc1c(C)n(Cc2ccc(F)cc2)c2ccc(C(=O)N3CCN(c4ccc(Cl)cc4)CC3)cc12 | 7.9µM* | 2%
N=C1S/C(=C\c2ccccc2)C(=O)N1c1ccc(F)cc1 | 25µM* | 3%
Cc1ccc2nc(-c3ccc(NC(=O)COc4ccccc4)cc3)sc2c1 | ? | 0%
CCC(=O)O | 6% | 3%
CCOC(=O)c1c(-c2ccc(OC)cc2)csc1NC(=O)CCN1C(=O)c2ccccc2C1=O | 16µM* | -3%
CCCSc1oc(-c2ccco2)nc1S(=O)(=O)c1ccc(Cl)cc1 | 1% | -26%
CCOCCCNC(=O)c1ccc(Cn2c(=O)c3cccn3c3cccnc32)cc1 | 7% | -1%
CCc1nnc(NC(=O)CCc2ccc(C)o2)s1 | -3% | 1%
Cc1cccc(NC(=O)CSc2nc3c(oc4ccccc43)c(=O)n2C(C)C)c1 | -25% | -4%
Cc1ccc(N2C(=O)CS(=O)(=O)C23C(=O)N(C)c2ccccc23)cc1F (stereo unspecified) | -25% | -2%
CC1=C(C(=O)Nc2cccnc2)C(c2cccc(O)c2)n2nc(SCc3ccccc3)nc2N1 (stereo unspecified) | ? | -1%
COC(=O)c1ccc(CSc2nc3ccc(Cl)cc3[nH]2)o1 | -8% | 5%
COc1ccc(C2/C=C\CC(NC(=O)OCC3c4ccccc4-c4ccccc43)CC(=O)N2Cc2ccccc2F)cc1 (stereo unspecified) | 13µM* | 1%
N#Cc1c(N)sc(=S)c2c1CCN(Cc1ccccc1)C2 | 13µM* | 28µM*
COc1cc(Cl)cc2c1Sc1ccccc1/C2=C/CCN(C)C | 1% | -9%
Cc1ccc(SCC(=O)Nc2cccc(-c3nc4cc(Cl)ccc4o3)c2C)cc1 | -3% | -2%
CCCNc1cc(C)c(C#N)c2nc3ccccc3n12 | 13% | 4%
Nc1nc(Nc2cccc(F)c2)nc2ccccc12 | 16µM* | ?
SMILES | Cruzain inh noDet | Cruzain inh Det
O=C1COc2cc(S(=O)(=O)NCc3ccco3)c(Cl)cc2N1 | 5% | -4%
CCN(c1ccccc1)S(=O)(=O)c1ccc(-c2cc(C)no2)s1 | -7% | -6%
O=C(OCC(=O)c1ccc([N+](=O)[O-])cc1)/C(=C/c1ccc(Cl)cc1)NC(=O)c1ccccc1 | 16µM* | 2.8µM*
Cc1ccnc(NC(=S)NC(=O)/C=C/c2ccc(Cl)cc2)c1 | 4µM* | 3%
C/C(=N\NC(=O)C(=O)Nc1cccc(C(F)(F)F)c1)c1ccc(Cl)s1 | 16µM* | 0%
Cc1ccc(CCNC(=O)CCCn2c(=O)c3cccn3c3ccc(F)cc32)cc1 | 11% | 0%
Oc1c(I)cc(Cl)c2cccnc12 | 13µM*! | 2%
COC(=O)c1cc2sc(Cl)cc2n1CC(=O)NCCC(C)C | 25µM* | 3%
Nc1nc2nccc(-c3ccc(Cl)cc3)n2n1 | -75% | 25µM*
Cc1ccc(OC/C(O)=C(\C#N)c2nc3ccccc3s2)cc1 | 20µM* | -3%
Cc1ccc(SCC(=O)Nc2ccc(N3CCN(C)CC3)c(F)c2)cc1 | -1% | -1%
Cc1ccc(NS(=O)(=O)c2cc([N+](=O)[O-])ccc2NNC(=S)Nc2cccc(Cl)c2)c(C)c1 | -22% | 20µM*
CCc1cccc(C)c1NC(=O)Cn1cc2c(n1)CCCCC2 | -8% | -3%
Cc1cccc(OCCCCn2nnc3sc4c(c3c2=O)CCC(C)C4)c1 (stereo unspecified) | -9% | -1%
COC(=O)c1ccc(OCCOc2ccccc2)cc1 | 0% | -5%
Cc1ccc2[nH]c3c(=O)n(CC(=O)Nc4ccc(Br)cc4C)ncc3c2c1 | -10% | -1%
O=C1CC(N(CCc2ccccc2)C(=S)Nc2cc(Cl)ccc2Cl)C(=O)N1c1c(Cl)cccc1Cl (stereo unspecified) | 13µM* | 1%
O=C(NCc1ccc(F)cc1)c1ccc2c(c1)N(Cc1c(F)cccc1Cl)C(=O)CS2 | ? | -5%
C=CC[C@@](C(C)=O)(C(=O)OC)C(NC(=O)OC(C)(C)C)c1ccccc1 (stereo partly specified) | -13% | 4%
Cc1noc(/C=C/c2cccs2)c1S(=O)(=O)N1CCC(C(=O)Nc2ccc(F)c(Cl)c2)CC1 | ? | -2%
Cc1cc(NC(=O)CSc2ncnc3sc4c(c23)CCC(C)C4)no1 (stereo unspecified) | 5µM* | 5%
Cc1ccc(C)c2sc(NC(=O)c3nc4ccccc4s3)nc12 | 10µM* | -1%
COc1ccc(CN(Cc2ccco2)c2cnc(S(C)(=O)=O)nc2C(=O)Nc2ccc(C)cc2C)cc1 | ? | -4%
O=c1oc2ccccc2c2c1C(c1ccc(Cl)cc1)Nc1ccc3ccccc3c1-2 (stereo unspecified) | 4µM* | 0%
Cc1cccc(C)c1NC(=O)CSc1nnc(-c2ccco2)c(-c2ccco2)n1 | -18% | ?
SMILES | Cruzain inh noDet | Cruzain inh Det
O=C(c1ccccc1)N1CCn2c(nc3ccccc32)C1 | -8% | 0%
Cc1ccc(NCc2cc3cc4c(cc3n(CC(=O)Nc3ccc(C)cc3)c2=O)OCCO4)cc1 | ? | -7%
COc1cccc(-c2nc(-c3ccc(NC(=O)c4cccnc4)cc3)no2)c1 | 19% | -4%
COc1ccccc1[C@@H]1C(c2ccccc2)=NN(c2ccc(Br)cc2)[C@H]1C(=O)N1CCOC1=O | 18µM* | 0%
CCOc1ccc(-c2cc(NC(=O)c3ccc(C)cc3)c(C(=O)OC)s2)cc1 | 2% | 0%
COc1cc2c(cc1NC(=O)c1ccc3c(c1)OCO3)oc1ccccc12 | ? | -9%
CC(C)CC(=O)Nc1nnc(S(=O)(=O)N(C)Cc2ccc(Cl)cc2)s1 | -15% | -1%
N#CCc1c(C#N)c(N)nc(N2CCN(Cc3ccc4c(c3)OCO4)CC2)c1C#N | -27% | -5%
CC(C)Oc1ccc(CNC(=O)CCCn2c(=O)c3cccn3c3ccccc32)cc1 | -2% | -2%
COc1ccccc1-c1nc2c(c(SCc3ccc(F)cc3Cl)n1)Cc1c(CO)cnc(C)c1O2 | -3% | -1%
COc1cccc(-c2cc(C(=O)Nc3nc4ccccc4s3)c3ccccc3n2)c1 | 13µM* | -1%
N=C1S/C(=C\c2ccccc2F)C(=O)N1c1ccc(F)cc1 | ? | -3%
COc1ccc(C2/C=C\CC(NC(=O)OCC3c4ccccc4-c4ccccc43)CC(=O)N2Cc2cccc(F)c2)cc1 (stereo unspecified) | ? | 1%
O=c1cc(CO)occ1O | -9% | 1%
c1ccc(CN2CC[C@@H](CNc3ncnc4ccccc34)C2)cc1 | -8% | 3%
CC(C)NC(=S)N/N=C/c1sc(N2CCCCC2)nc1-c1cccs1 | 32µM* | -7%
CN(C)CC/C=C1/c2ccccc2Sc2c(O)cc(Cl)cc21 | 25µM* | -15%
CCOc1ccc(Nc2sc(C(=O)c3ccc4c(c3)OCO4)c(N)c2S(=O)(=O)c2ccc(C)cc2)cc1 | 3.2µM* | -3%
CCOC(=O)C1CCN(C(=O)c2ccc3c(c2)N=C(CC)c2cc(C)ccc2S3)CC1 | ? | -6%
